This is an account of results in PubChem BioAssay AID687021 (Broad Institute, 2013).

Calls of active or inactive are those of the source.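 The calls were made as follows: active = compounds lowering luciferase light whose fitted half-effect concentration is at most twice the top tested dose; inconclusive = flat curve with 30 to 70% inhibition, or poor fit; inactive = the rest.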

A short description of this experiment: luciferase signal loss, tTA control fusion, HeLa F-luc tTA cells, dry powder, counter-screen for HIV Env fusion inhibitor project, dose response (AID 687021). The note with it: luciferase luminescence counterscreen; series mostly up to 35 µM.
Turning to `CC(=O)Nc1ccc(NC(=O)CN(c2ccc(C34CC5CC(CC(C5)C3)C4)cc2)S(C)(=O)=O)cc1`, the result was inactive.

In the case of `Cc1noc(C)c1S(=O)(=O)Nc1cccc2c1O[C@H](CN(C)Cc1ccc(C(F)(F)F)cc1)[C@H](C)CN([C@H](C)CO)C2=O`, the outcome was inactive.

As to `COc1ccc2c(c1)[nH]c1c(N3CCN(Cc4ccc5c(c4)OCO5)CC3)ncnc12`, the result was inactive.

On to `Cc1oc(-c2ccc(Cl)cc2)nc1CN1CCCC(C(=O)NCc2cccnc2)C1` (configuration not stated), for which the molecule was called inactive.

As for `COc1ccc(S(=O)(=O)NCc2ccncc2)cc1OC`, the molecule was classed as inactive.

As to `COc1ccccc1CCNCc1ccc(OC)c(OCc2ccccc2)c1`, the call was inactive.

In the case of `CCOc1ccc(S(=O)(=O)NCc2ccncc2)cc1Cl`, the call was inactive.

For the molecule `C[C@@H]1CN([C@H](C)CO)C(=O)c2cccc(NC(=O)C3CCCCC3)c2O[C@H]1CN(C)Cc1ccccc1`, the molecule was classed as inactive.

With `COc1ccc(-c2nn(C)c(=O)c3ccccc23)cc1NC(=O)Cn1nc(C)c2ccccc2c1=O`, the result was inactive.

With `CCOc1ccc(S(=O)(=O)NC(C)c2ccncc2)cc1` (configuration not stated), the result was inactive.

As for `Cn1c(C(=O)N2CCN(c3nc4ccccc4s3)CC2)cc2sccc21`, the molecule was classed as inactive.

As to `O=C(CCCn1c(=S)[nH]c2cc3c(cc2c1=O)OCO3)N1CCN(c2ccc(Cl)cc2)CC1`, the molecule was classed as inactive.

`Cc1ccc(C)n1-c1ccc(C(=O)O)c(O)c1`: the outcome was inactive.

For the molecule `COc1ccc(-c2cc(C(=O)NNC(=S)NC(=O)c3c(-c4ccccc4)noc3C)[nH]n2)cc1`, the outcome was inactive.

Regarding `Cc1noc(C)c1S(=O)(=O)Nc1cccc2c1O[C@@H](CN(C)Cc1ccc(C(F)(F)F)cc1)[C@H](C)CN([C@@H](C)CO)C2=O`, the result was inactive.

Turning to `Cc1noc(C)c1S(=O)(=O)Nc1cccc2c1O[C@@H](CN(C)Cc1ccc(C(F)(F)F)cc1)[C@H](C)CN([C@H](C)CO)C2=O`, the outcome was inactive.

As to `CCOc1ccc(C(=O)C2CCN(CC(=O)Nc3ccccc3N3CCOCC3)CC2)cc1`, the molecule was classed as inactive.

Take `O=S(=O)(NCc1ccncc1)c1ccc2c(c1)OCCO2`: the outcome was inactive.

For `CCCn1nc(C(=O)Nc2ccc3nc(N4CCOCC4)sc3c2)ccc1=O`, the molecule was classed as inactive.

Take `C[C@H]1CN([C@@H](C)CO)C(=O)c2ccccc2-c2ccccc2CO[C@H]1CN(C)S(=O)(=O)c1ccccc1C#N`: the result was inactive.

Regarding `CCOc1ccc(S(=O)(=O)NCc2ccncc2)cc1`, the molecule was classed as inactive.

As to `Clc1ccc2c(c1)C(C1=NCCN1)c1ccccc1CS2` (configuration not stated), the outcome was inactive.
